Screening results: PubChem BioAssay, National Center for Advancing Translational Sciences (NCATS)
Shown are actives, neighbours in structure and some others; about 3.2% of the full set was active somewhere.
p53null 32C kill – kills p53 null cells at the permissive temperature | H1299-neo p53 null cells, ATP luminescence, 24 h, 32C | Potency, µM (top dose mostly 46.1 µM), for the others: at the highest dose activity change, negative = cytotoxicity, usual class: cytotoxic | 55,000 compounds, 0.62% hits | AID 903;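 also: potency is read from the fitted curve at half-maximal effect; 0% = DMSO only and -100% = full killing by 100 µM tamoxifen; nearly all actives have a fitted effect of over 55% in size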
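H1299-neo, 600 cells/well; overnight 37C; cpd up to 46 uM, 24 h at 32C; ATPlite luminescence after 20 min RT; normalized to DMSO (0%) and tamoxifen 100 uM (100% kill); Hill-fit AC50.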
PMP22 txn – PMP22 gene transcription modulation | S16 Pmp22-F2sN Schwann cells, FLuc/NLuc coincidence luminescence, 24 h | Potency, µM (doses to about 57.5 µM), for the others: at the highest dose activity change, negative = inhibition, actives largely listed as inhibitors | 43,000 compounds, 2% hits | AID 1508649; active = clear falling dose curves in both reporters; inconclusive = both reporters move, but less clearly or upward; inactive = either reporter flat; the % is the NLuc reporter signal; also: potency is read from the fitted curve at half-maximal effect; % is scaled to controls: 0 for no effect and ±100 for the full control effect
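S16 Schwann cells carrying FLuc/NLuc coincidence reporter in the Pmp22 3' UTR treated with compound 24 h at 37C; FLuc then NLuc luminescence read sequentially by dual-luciferase reagents.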
p53null 39C kill – selectivity test: cytotoxicity in p53 null cells, nonpermissive temperature; Potency, µM (series often up to 46.1 µM), without a hit: at the highest dose activity, negative = cell killing, actives largely listed as cytotoxic; AID 904; 55,000 compounds, 0.97% hits; H1299 p53-null (neo) cells, 39C, ATPlite viability, 24 h;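 also: potency is read from the fitted curve at half-maximal effect; 0% = DMSO only and -100% = full killing by 100 µM tamoxifen; nearly all actives have a fitted effect of over 50% in size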
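Cells seeded at 600/well, 37C overnight. Compound added (up to 46 uM), plates shifted to 39C for 24 hr. ATPlite added, luminescence read after 20 min at room temperature.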
mTORC1 inh – inhibitors of mTORC1 signaling in Tsc2-/- p53-/- MEF cells | 44,000 compounds, 0.78% hits | Tsc2-/- p53-/- MEF, phospho-rpS6 immunofluorescence/PI, 24 h | AID 493208 | Potency, µM (doses to about 38.3 µM), for the others: at the top dose activity change, negative = inhibition, usual class: inhibitors;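 also: potency is read from the fitted curve at half-maximal effect; plate controls were DMSO for no effect and rapamycin for full effect; nearly all actives have a fitted effect of over 50% in size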
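Cell-based qHTS: Tsc2-/- p53-/- MEF, 24 h cpd, 37 °C; fix/perm, anti-phospho-S6 Alexa-488 + PI; Acumen 488 nm scan; pS6/PI ratio, % positive cells; rapamycin 7.5 nM = inhibition ref; PI count = viability.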
S16 F2sN tox – cytotoxicity in S16 Pmp22-F2sN Schwann cells; 43,000 compounds, 0.48% hits; AID 1508642; S16 Pmp22-F2sN Schwann cells viability, CellTiter-Glo, 24 h; Potency, µM (highest dose often 57.5 µM), inactives show at the top dose activity change, negative = cytotoxicity, most hits filed as cytotoxic; also: potency is read from the fitted curve at half-maximal effect; % is scaled to controls: 0 for no effect and ±100 for the full control effect; nearly all actives have a fitted effect of over 65% in size
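Luminescence from CellTiter-Glo, read by CCD camera after a 15 min room-temperature incubation, served as the viability signal. Reporter Schwann cells (S16 Pmp22-F2sN) had been treated with pin-transferred compounds for 24 h at 37C.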
NLuc sat counter – inhibits NanoLuc at saturating substrate, PMP22 counter-screen; 690 compounds, 4% hits; AID 1508638; shares compounds with PMP22 txn; Potency, µM (doses to about 57.5 µM), inactives show at the top dose activity change, negative = inhibition, hits mostly inhibitors; Secreted NLuc enzyme (filtered S16 cell medium), Nano-Glo luminescence; also: potency is read from the fitted curve at half-maximal effect; % is scaled to controls: 0 for no effect and ±100 for the full control effect
NLuc Km counter – NanoLuc inhibition at Km substrate, PMP22 artifact check. shares compounds with PMP22 txn. secreted NLuc enzyme, coelenterazine luminescence, Km conditions. Potency, µM (highest dose often 57.5 µM), for the others: at the highest dose activity change, negative = inhibition, actives largely listed as inhibitors. 690 compounds, 5% hits; also: potency is read from the fitted curve at half-maximal effect; % is scaled to controls: 0 for no effect and ±100 for the full control effect
FLuc ctr PMP22 – inhibits firefly luciferase, PMP22 counter-screen; shares compounds with PMP22 txn; purified P. pyralis FLuc, luminescence, 10 min; Potency, µM (top dose mostly 57.5 µM), for the others: at the top dose activity, negative = inhibition, actives largely listed as inhibitors; 690 tested, under 10 active; AID 1508640; also: % of control where 0% means no effect
Target sequence (P08659 whole entry, looked up): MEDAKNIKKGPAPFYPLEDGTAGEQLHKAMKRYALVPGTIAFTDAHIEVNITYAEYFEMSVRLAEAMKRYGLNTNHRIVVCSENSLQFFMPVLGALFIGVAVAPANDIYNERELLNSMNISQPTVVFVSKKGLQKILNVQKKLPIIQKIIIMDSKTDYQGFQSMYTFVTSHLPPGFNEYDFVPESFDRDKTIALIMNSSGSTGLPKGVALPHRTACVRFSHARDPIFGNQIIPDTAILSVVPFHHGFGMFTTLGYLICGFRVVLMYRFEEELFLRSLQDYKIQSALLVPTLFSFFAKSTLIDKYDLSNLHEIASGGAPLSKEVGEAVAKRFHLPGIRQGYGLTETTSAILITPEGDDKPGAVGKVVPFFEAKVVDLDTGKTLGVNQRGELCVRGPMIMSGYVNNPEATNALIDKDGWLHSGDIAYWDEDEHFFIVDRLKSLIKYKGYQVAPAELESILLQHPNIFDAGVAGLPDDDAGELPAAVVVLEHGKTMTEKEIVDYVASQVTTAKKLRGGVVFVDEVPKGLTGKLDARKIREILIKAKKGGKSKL
S16 viab conf – confirmation of cytotoxicity in S16 Pmp22-F2sN Schwann cells (luciferase reporters placed in the Pmp22 gene) | shares compounds with PMP22 txn | Potency, µM (highest dose often 57.5 µM), inactives show at the top dose activity change, negative = viability loss, usual class: cytotoxic | S16 Schwann cells viability, CellTiter-Glo ATP luminescence, 24 h | AID 1508641 | 690 compounds, 7% hits; also: potency is read from the fitted curve at half-maximal effect; % is scaled to controls: 0 for no effect and ±100 for the full control effect
PMP22 txn cnf – PMP22 transcription modulation, confirmatory; AID 1508646; shares compounds with PMP22 txn; 690 compounds, 22% hits; Potency, µM (top dose mostly 57.5 µM), inactives show at the top dose activity change, negative = inhibition, actives largely listed as inhibitors; S16 Schwann cells Pmp22-F2sN, dual luciferase, 24 h; active = clear falling dose curves in both reporters; inconclusive = both reporters move, but less clearly or upward; inactive = either reporter flat; the % is the FLuc reporter signal; also: potency is read from the fitted curve at half-maximal effect
* marks the source's active call; other numbers are inactive results; ? = inconclusive; . = no result given. Unless noted, calls follow the shape of the dose curve; as a rule, active = well fitted curve in the direction sought with a large enough effect; inconclusive = small, poorly fitted or top-dose-only effect, or another doubt; inactive = no such curve, though single readings can be large; an effect the other way counts as inactive or inconclusive.

SMILES	p53null 32C kill	PMP22 txn	p53null 39C kill	mTORC1 inh	S16 F2sN tox	NLuc sat counter	NLuc Km counter	FLuc ctr PMP22	S16 viab conf	PMP22 txn cnf
CCN1CCN(c2ccc(NS(=O)(=O)c3c(C)nc4sccn4c3=O)cc2Cl)CC1	-5%	8.9µM*	-7%	-17%	-13%	-7%	-1%	-12%	?	-22%
COC(=O)c1ccc(NC(=O)CSc2nnc3c4ccccc4n(C(C)C)c3n2)cc1	0%	-24%	4%	-1%	6%	.	.	.	.	.
Cc1cc(C)cc(Oc2nc3c(C)cccn3c(=O)c2/C=C(\C#N)c2nc3ccccc3[nH]2)c1	0%	?	-28%	-18%	0%	.	.	.	.	.
CC(=O)Nc1cccc(NC(=O)C(=O)NCCc2sc(-c3ccccc3)nc2C)c1	3%	2.5µM*	-28%	?	-5%	-18%	?	-4%	0%	3.6µM*
CC1CCN(C(=O)CSc2nnc(NC(=O)Nc3ccccc3)s2)CC1	0%	19µM*	17%	3%	-24%	?	?	?	?	1%
CCOC(=O)c1cc(NC(=O)c2ccccc2)c(=O)n2c1oc1ccc(Cl)cc12	-4%	?	-34%	-6%	?	-4%	3%	6%	10%	?
Cc1oc(-c2ccc(Cl)cc2)nc1CN1CCCC(C(=O)NCCc2ccccc2)C1 (configuration not stated)	-4%	19µM*	-2%	4%	-13%	-10%	-15%	-20%	?	-29%
Cc1ccc(S(=O)(=O)Cc2ccc(C(=O)N3CCN(c4cccc(C)c4C)CC3)o2)cc1	9%	14µM*	14%	?	-19%	-9%	2%	5%	-17%	?
COc1ccc(-c2nc3c4ccccc4n(CC(=O)N4CCN(c5ccccc5OC)CC4)c(=O)n3n2)cc1	-1%	2%	-2%	5%	16%	.	.	.	.	.
CCOC(=O)c1ccccc1NC(=O)c1cccnc1	1%	.	6%	.	.	.	.	.	.	.
COc1cc(Cl)c(C)cc1NC(=O)c1ccc2c(Cl)c3c(nc2c1)CCC3	-9%	-6%	-6%	2%	2%	.	.	.	.	.
Cc1cccc(CCNc2ncnc3onc(-c4ccc(Cl)cc4)c23)c1	16%	19µM*	16%	1%	-19%	-1%	-1%	-6%	?	?
Cc1cccc(NC(=O)C2CCN(S(=O)(=O)c3cccc4nsnc34)CC2)c1	-3%	-18%	-8%	1%	5%	.	.	.	.	.
CCC(C)(C)NC(=O)C1CCN(S(=O)(=O)c2c(C)noc2/C=C/c2ccc(C)cc2)CC1	8%	-21%	16%	-10%	18%	.	.	.	.	.
